Screening results deposited in PubChem BioAssay by National Center for Advancing Translational Sciences (NCATS).
HT1080NT lethal: kills 2HG-producing HT-1080-NT fibrosarcoma cells; hit rate 1.6% among 360,000; Potency, µM (doses to about 46.1 µM), without a hit: at the highest dose activity, negative = less viability, actives largely listed as cytotoxic; HT-1080-NT fibrosarcoma viability, CellTiter-Glo ATP luminescence, 48 h;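 note: NT is the 2HG producing partner of a matched IDH1 knockdown line; potency is the fitted concentration of half-maximal effect; 0% = DMSO-treated cells and -100% = media-only wells without cells; nearly all actives have a fitted effect of over 55% in size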
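A 48-hour cytotoxicity screen used HT-1080-NT cells plated 2 hours before compound delivery. ATP-based CellTiter-Glo luminescence measured viability, normalized to DMSO and no-cell controls.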
IL-1B inflam inh: inflammasome signaling inhibition, IL-1 beta readout; THP-1 LPS/ATP IL-1B secretion, AlphaLISA, 16 h; stronger effect = lower value; activity change, % at 57.5 µM; hit rate 4.7% among 360,000; in the data active = activity change below about -50%; inconclusive = mostly about -30% to -49%
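Secreted IL-1B measured by AlphaLISA bead assay after 16 h compound exposure of THP-1 cells; compounds (final up to 57.5 uM) added 1 h before LPS (250 ng/mL) and ATP (1.25 mM) stimulation; lower signal means less secretion.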
DT40 TDP1 CPT: growth inhibition of DT40 Tdp1-/-;hTDP1 cells with camptothecin (screen for TDP1 inhibitors); chicken DT40 Tdp1-/-;hTDP1 cells + 20 nM CPT, ATP luminescence, 48 h; Potency, µM (titrated, usually from 46.2 µM), for the others: at the highest dose activity change, negative = growth inhibition, most hits filed as inhibitors; hit rate 12% among 420,000; note: potency is the fitted concentration of half-maximal effect; nearly all actives have a fitted effect of over 55% in size
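Cell growth measured by CellTiter-Glo luminescence after a minimum 48 h, 37 C compound exposure with 20 nM CPT in Tdp1-knockout DT40 cells stably expressing hTDP1, seeded 400/well; qHTS titration format.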
TDP1 cell noCPT: qHTS for Inhibitors of human tyrosyl-DNA phosphodiesterase 1 (TDP1): qHTS in cells in absence of CPT; hit rate 15% among 420,000; Potency, µM (top dose mostly 46.2 µM), for the others: at the highest dose activity change, negative = growth inhibition, actives largely listed as inhibitors; DT40 Tdp1-/- hTDP1 cells, no CPT, ATP luminescence, 48 h; note: potency is the fitted concentration of half-maximal effect; nearly all actives have a fitted effect of over 55% in size
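No-CPT arm: Tdp1-/-;hTDP1 DT40 cells (400/well) plus compounds, incubated ≥48 hr at 37 °C. Readout CellTiter-Glo luminescence.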
HT1080 IDH1KD tx: kills HT-1080 cells with IDH1 knockdown; HT-1080 IDH1 knockdown viability, ATP luminescence, 48 h; Potency, µM (highest dose often 46.1 µM), for inactives: at the top dose activity, negative = toxicity, most hits filed as cytotoxic; hit rate 2% among 360,000; AID 686971;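 note: potency is the fitted concentration of half-maximal effect; 0% = DMSO wells and -100% = cell-free medium wells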
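HT-1080-IDH1KD cells (IDH1 knocked down), 750/well in RPMI with 5% FBS, treated with compound 48 h at 37 degrees C. Viability by CellTiter-Glo luminescence, normalised to DMSO and no-cell wells; concentration-response curves classed.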
* marks the source's active call; other numbers are inactive results. Shown are actives, neighbours in structure and some others; about 19% of the full set was active somewhere. Unless noted, calls come from the whole dose curve; as a rule, active = well fitted curve in the direction sought with a large enough effect; inconclusive = small, poorly fitted or top-dose-only effect, or another doubt; inactive = no such curve, though single readings can be large; an effect the other way counts as inactive or inconclusive. Unless noted, % is set by controls: 0 for no effect and ±100 for the full control effect.

CC(C)CNS(=O)(=O)c1cc(C(=O)N2CC(C)OC(C)C2)c(Cl)cc1Cl (stereo unspecified) was read as HT1080NT lethal 12.4%, IL-1B inflam inh -1.0, DT40 TDP1 CPT inconclusive, TDP1 cell noCPT 23.1µM* and HT1080 IDH1KD tx -4.3%.
`COc1ccccc1CNC(=O)C(NS(=O)(=O)c1ccc2c(c1)CCN2C(C)=O)C(C)C` (stereo unspecified) gave DT40 TDP1 CPT -2.5% and TDP1 cell noCPT -14.2%.
`CC1Cc2ccccc2N1C(=O)CSc1nnc(-c2ccc(S(=O)(=O)N3CCCC3)cc2)o1` (stereo unspecified) gave HT1080NT lethal 2.5%, IL-1B inflam inh 19.3, DT40 TDP1 CPT inconclusive, TDP1 cell noCPT 16.4µM* and HT1080 IDH1KD tx 1.2%.
`CC1(/[N+]([O-])=C\c2ccccc2F)CCCCC1=O` (stereo unspecified) gave HT1080NT lethal 13.9%, IL-1B inflam inh -12.7, DT40 TDP1 CPT 9.3%, TDP1 cell noCPT 2.0% and HT1080 IDH1KD tx 16.2%.
`C=CCN1CCc2c(cc(O)c(O)c2Br)[C@@H](c2ccccc2)C1` gave HT1080NT lethal inconclusive, IL-1B inflam inh 105.7, DT40 TDP1 CPT inconclusive, TDP1 cell noCPT 7.31µM* and HT1080 IDH1KD tx inconclusive.
`Cc1ccc(C(=O)N2CCC(C(=O)c3ccc(F)cc3)CC2)cc1` gave HT1080NT lethal -1.6%, IL-1B inflam inh -1.0, DT40 TDP1 CPT inconclusive, TDP1 cell noCPT inconclusive and HT1080 IDH1KD tx -1.5%.
For CCOC(=O)c1ccc(NCc2cccnc2)cc1 the results were HT1080NT lethal 0.0%, IL-1B inflam inh -6.2, DT40 TDP1 CPT -12.7%, TDP1 cell noCPT -24.1% and HT1080 IDH1KD tx -0.4%.
For CCCCNC(=O)CSc1nc(N)c(C(=O)Nc2ccc(OC)cc2)s1 the results were HT1080NT lethal -16.2%, IL-1B inflam inh 8.4, DT40 TDP1 CPT inconclusive, TDP1 cell noCPT inconclusive and HT1080 IDH1KD tx -6.4%.
COCCCNC(=O)Cn1c(=O)nc(-c2ccccc2)c2ccccc21 was read as DT40 TDP1 CPT 9.2% and TDP1 cell noCPT -4.0%.
For COc1ccc(CCNC(=O)CCCN2C(=O)c3ccccc3C2=O)cc1 the results were HT1080NT lethal -6.5%, IL-1B inflam inh -7.1, DT40 TDP1 CPT 3.6%, TDP1 cell noCPT 1.0% and HT1080 IDH1KD tx -16.6%.
Nc1nc(-c2ccccc2)c(N=Nc2ccccc2Cl)s1 was read as HT1080NT lethal inconclusive, IL-1B inflam inh -63.8*, DT40 TDP1 CPT -16.5%, TDP1 cell noCPT 16.4µM* and HT1080 IDH1KD tx 18.4µM*.
`CCOC(=O)c1c(NC(=O)c2ccc(OCC)c(Br)c2)sc2c1CCCC2` gave DT40 TDP1 CPT -0.6% and TDP1 cell noCPT -13.1%.
Screening Cc1ccc(NC(=O)c2ncn(CCCN(CCCn3cnc(C(=O)Nc4ccc(C)c(C)c4)n3)Cc3ccc4[nH]ccc4c3)n2)cc1C returned HT1080NT lethal 16.4µM*, IL-1B inflam inh 7.7, DT40 TDP1 CPT inconclusive, TDP1 cell noCPT 14.6µM* and HT1080 IDH1KD tx 20.6µM*.
Screening Cc1ccc(C(=O)Nc2cccc(-c3nc(CNC(=O)C4CCCCC4)c(C)o3)c2)s1 returned DT40 TDP1 CPT 1.0% and TDP1 cell noCPT -14.3%.
Fc1ccc(N/N=C/c2ccncc2)c(F)c1 was read as HT1080NT lethal -20.3%, IL-1B inflam inh -3.9, DT40 TDP1 CPT -1.5%, TDP1 cell noCPT -21.3% and HT1080 IDH1KD tx 27.4%.
For Cc1cccc(N2CCN(C(=O)C3CCN(S(=O)(=O)c4ccc5c(c4)oc(=O)n5C)CC3)CC2)c1C the results were DT40 TDP1 CPT 4.61µM* and TDP1 cell noCPT 3.66µM*.
CCOc1cccc(/C=N/NC(=O)c2cccnc2)c1O was read as HT1080NT lethal inconclusive, IL-1B inflam inh 124.5, DT40 TDP1 CPT inconclusive, TDP1 cell noCPT inconclusive and HT1080 IDH1KD tx 5.17µM*.
`CCOc1ccc(CCNC(=O)c2nn(C)c3c2CS(=O)(=O)c2ccccc2-3)cc1` gave HT1080NT lethal -7.2%, IL-1B inflam inh -2.9, DT40 TDP1 CPT inconclusive, TDP1 cell noCPT 3.66µM* and HT1080 IDH1KD tx 0.0%.
Screening O=C(NCc1ccc(Cl)cc1)C(=O)NCC(c1cccs1)S(=O)(=O)c1cccs1 (stereo unspecified) returned DT40 TDP1 CPT -84.6% and TDP1 cell noCPT inconclusive.
CCOC(=O)C1CCN(C(=O)COC(=O)C23CC4CC(CC(C4)C2)C3)CC1 was read as HT1080NT lethal -3.8%, IL-1B inflam inh 0.0, DT40 TDP1 CPT inconclusive, TDP1 cell noCPT inconclusive and HT1080 IDH1KD tx -0.4%.
CCOc1ccccc1/C=C/c1onc(C)c1S(=O)(=O)N1CCC(C(=O)N(CC)CC)CC1 was read as HT1080NT lethal -18.3%, IL-1B inflam inh -11.2, DT40 TDP1 CPT 14.6µM*, TDP1 cell noCPT 16.4µM* and HT1080 IDH1KD tx -4.9%.
C=C1C(=O)OC2C[C@@]3(C)CCCC(C)C3=CC12 (stereo partly specified) was read as DT40 TDP1 CPT inconclusive and TDP1 cell noCPT 10.3µM*.
`CC(C)(C)NCC(O)COc1ccccc1C1CCCC1` (stereo unspecified) gave HT1080NT lethal inconclusive, IL-1B inflam inh -22.7, DT40 TDP1 CPT inconclusive, TDP1 cell noCPT 14.6µM* and HT1080 IDH1KD tx inconclusive.
Screening CCOC(=O)N1CCN(Cc2nc3cc(NC(=O)c4cccc(C)c4)ccc3n2C(C)C)CC1 returned DT40 TDP1 CPT 0.92µM* and TDP1 cell noCPT 0.731µM*.
Screening CCNC(=O)C(=O)NCC(c1cccs1)S(=O)(=O)c1ccc(C)cc1 (stereo unspecified) returned HT1080NT lethal 1.5%, IL-1B inflam inh 22.4, DT40 TDP1 CPT -17.5%, TDP1 cell noCPT 1.6% and HT1080 IDH1KD tx 3.7%.
`O=C(CCc1ccccc1)Nc1cc2c3c(c1)CC(=O)N3CCC2` gave HT1080NT lethal 4.8%, IL-1B inflam inh 1.3, DT40 TDP1 CPT -20.3%, TDP1 cell noCPT inconclusive and HT1080 IDH1KD tx -16.9%.
Cc1ccc(Cl)cc1N1CCN(C(=O)C2CCN(S(C)(=O)=O)CC2)CC1 was read as HT1080NT lethal -1.7%, IL-1B inflam inh -0.2, DT40 TDP1 CPT inconclusive, TDP1 cell noCPT 5.8µM* and HT1080 IDH1KD tx -6.1%.
O=C(CN1CCN(Cc2ccc(F)cc2Cl)S1(=O)=O)Nc1ccc(F)cc1 was read as DT40 TDP1 CPT 11.6µM* and TDP1 cell noCPT 14.6µM*.
